Assay outcomes as filed in PubChem BioAssay.
proKLK7 act = proKLK7 zymogen activators, primary screen, biochemical, fluorescence intensity | activation, % at 7 µM | Kallikrein-7 (Homo sapiens), P49862 | 0.9% of 370,000 active | purified proKLK7, EDANS-DABCYL substrate fluorescence; 100% is mature enzyme control, 0% vehicle;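 active means activation above the mean of all tested compounds plus 3 SD, computed per campaign excluding outliers beyond control limits, cut at about 13% in these data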
PLC-gamma1 inh = PLC-gamma1 enzyme inhibitors, primary screen, biochemical, fluorescence, purified enzyme; fluorogenic substrate; inhibition, % at 12.2 µM; 0.84% of 370,000 active; in the data active means inhibition above about 9.5%
PLC-beta3 inh = human PLC-beta3 inhibitors, primary screen, biochemical, fluorescence | Purified PLC-beta3, fluorogenic substrate | inhibition, % at 12.2 µM | 0.18% of 370,000 active; in the data active means inhibition above about 11%;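 further: 0% = median of compound wells on plate and 100% = full blocker control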
ADAM10 inh = human ADAM10 inhibitors, primary screen, biochemical, QFRET, HTS | inhibition, % at 7 µM | recombinant ADAM10, EDANS/DABCYL FRET peptide cleavage, 3 h | 0.62% of 370,000 active | AID 720582, 2013;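 active means inhibition above a per-campaign cutoff equal to the mean of compounds falling between control-based bounds plus 3 SD, cut at about 20% in these data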;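 further: 0% = DMSO wells while the 100% control is not disclosed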
ADAM17 inh = ADAM17 inhibitors, primary screen, biochemical, QFRET; Disintegrin and metalloproteinase domain-containing protein 17 (Homo sapiens), P78536; recombinant ADAM17, EDANS/DABCYL FRET peptide cleavage; inhibition, % at 6.95 µM; 0.83% of 370,000 active; AID 720648, 2013;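 active means inhibition above the mean of compounds lying between control limits plus 3 SD, set per campaign, cut at about 8.5% in these data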;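 further: 0% = DMSO-only wells as the low control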
KLK7 act conf = proKLK7 zymogen activators, confirmation, biochemical, fluorescence intensity, triplicate; purified proKLK7, EDANS-DABCYL substrate fluorescence; scaled: vehicle 0, mature enzyme 100; shares compounds with proKLK7 act; 68% of 3,200 active; activation, % at 7 µM; AID 686949, 2013;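 active means activation, as change over the incubation, above the mean of all tested compounds plus 3 SD, cut at about 13% in these data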
EDANS interfere = EDANS-DABCYL substrate optical interference, artefact control for kallikrein-7 zymogen activator project, biochemical, fluorescence intensity, high throughput; no enzyme, 4 h; solvent 0%, active enzyme control 100%; 80% of 3,200 active; shares compounds with proKLK7 act; activation, % at 7 µM; AID 686952, 2013;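 active means activation above the all-compound mean plus 3 SD, ignoring values outside control-based bounds, cut at about 4.8% in these data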;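 further: value is the 4 h activation minus the activation read at time zero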
An asterisk follows results filed as active; i = inactive; / = not tested or not shown. In the library only some 2.9% were active in any assay of this set; here they are far more common.

SMILES	proKLK7 act	PLC-gamma1 inh	PLC-beta3 inh	ADAM10 inh	ADAM17 inh	KLK7 act conf	EDANS interfere
CNC(C)C#Cc1ccc2oc3cccc(OC)c3c(=O)c2c1 (stereo not given)	34*	-411	i	-413	-135	8	12*
CSc1ncccc1C(=O)N1CCC(C)(C(=O)O)C1 (stereo not given)	0	1	2	-13	-5	/	/
Cn1cnnc1SCc1ccc(C(=O)O)cc1	1	0	1	3	-4	/	/
COC(=O)[C@]12C[C@H](CC(=O)NCc3cccc(C(F)(F)F)c3)C(=O)N(Cc3ccccc3)C1=C[C@H](C(C)(C)C)O[C@@H]2C	0	-3	-2	11	6	/	/
O=C(O)c1cccc(S(=O)(=O)Nc2ccc(O)c(Sc3nc4ccccc4s3)c2)c1	0	-2	-3	1	-2	/	/
COc1ccc(CNC2CCC23CCC(c2ccccc2)CC3)cc1OC (stereo not given)	/	2	2	2	-1	/	/
COCCCNC(=O)C[C@H]1C[C@H](C(=O)N(C(C)C)C(C)C)[C@@]2(C)c3[nH]c4cc(-c5ccco5)ccc4c3CCN2C1=O	137*	i	i	i	-142	152*	146*
C[C@H](O)[C@@H]1C(=O)N2CCc3c([nH]c4ccccc34)[C@@H]2C[C@@H]1N(C)C(=O)Nc1ccc(Br)cc1	37*	-255	-285	i	-191	2	4
O=C(Nc1ccc2c(c1)[nH]c(=O)c1ccccc12)C(F)(F)F	211*	-296	-370	-313	-77	163*	153*
Cc1cc(Oc2cccc3c2S(=O)(=O)N(C2CCCC2)CC(COCc2ccccc2)O3)cc(C)c1C (stereo not given)	0	2	2	-14	1	/	/
CCOC(=O)C1=C(C)OC(N)=C(C#N)C1c1cc2c(cc1[N+](=O)[O-])OCO2 (stereo not given)	29*	-286	-284	i	-346	15*	15*
COC(=O)[C@]12C[C@H](CC(=O)N3CCCC3)C(=O)N(CCc3ccc(OC)c(OC)c3)C1=C[C@H](COCc1ccccc1)O[C@@H]2C	1	0	2	-4	-4	/	/
CCCC(=O)N1CCC1(C)C(=O)Nc1ccc2nccnc2c1 (stereo not given)	13*	-150	-188	i	-194	8	8.5*
O=C(NCCc1c[nH]c2ccccc12)OCc1cn(-c2ccc(F)cc2)nn1	1	2	-6	-11	-7	/	/
COc1ccc(-c2cc(C(F)(F)F)nc(SCC(N)=O)n2)cc1	15*	-322	-426	i	-319	6	6.6*
Cc1cccn2c(=O)c3cc(S(=O)(=O)c4ccccc4)c(=N)n(Cc4ccco4)c3nc12	-6	-105	-159	-226	-89	/	/
CCCOc1ccc(-c2c(C(=O)N/N=C/c3ccc(OC)cc3)nnn2-c2nonc2N)cc1	57*	-17	-16	4	2	-463	-365
C=Cc1ccc(Cn2c(C)c(C(=O)NCc3ccc4c(c3)OCCO4)sc2=O)cc1	1	-2	-1	9	4	/	/
Cc1ccc2nc3c(cc(C(=O)NCC4CCCO4)c(=N)n3CCCOC(C)C)c(=O)n2c1 (stereo not given)	106*	i	i	i	i	45*	44*
Cc1ccc(-c2cc(C(=O)NCCN3CCOCC3)c3ccccc3n2)o1	49*	i	i	-485	-149	49*	66*
CC(=O)NC(c1ccccc1)c1nc(-c2csc3ccccc23)cs1 (stereo not given)	1	1	0	3	4	/	/
CCOC(=O)c1sc2ccccc2c1OC(=O)c1ccccc1OC	11	-10	-10	5	6	/	/
C=CCn1c(SCC(=O)Nc2ccc(-c3nc4ccc(C)cc4s3)cc2)nnc1-c1ccccc1	26*	-59	-77	i	-142	67*	67*
Cc1cc(NCCCN2CCOCC2)n2c(nc3ccccc32)c1C#N	31*	i	i	i	i	66*	64*
Nc1[nH]c(C(=O)c2ccccc2)c(-c2ccc([N+](=O)[O-])cc2)c1C(=O)NCCc1c[nH]c2ccccc12	0	3	0	9	1	/	/
SMILES	proKLK7 act	PLC-gamma1 inh	PLC-beta3 inh	ADAM10 inh	ADAM17 inh	KLK7 act conf	EDANS interfere
Nc1c(C(=O)NCC(O)c2ccccc2)cnn1-c1ccccc1 (stereo not given)	0	5	-1	-6	-1	/	/
COc1ccc(N2C(=O)C(Cl)=C(Nc3ccccc3O)C2=O)cc1	1	0	3	12	3	/	/
N/C(=N\OC(=O)c1ccc(Cl)cc1Cl)c1ccncc1	1	-4	-6	-8	-6	/	/
CCOC(=O)C1=C[C@@H](C2CCCCC2)N(S(=O)(=O)c2ccc([N+](=O)[O-])cc2)[C@H]1c1ccccc1	1	1	2	8	2	/	/
Cc1ccc(S(=O)(=O)N2[C@H](c3ccccc3)CC(=O)[C@@H]3CN(S(=O)(=O)c4ccccc4C)[C@H](c4ccccc4)C[C@@H]32)cc1	0	-1	1	-10	-3	/	/
Cc1cc(=O)oc2cc(OC(=O)C3CCN(C(=O)c4ccc(F)cc4)CC3)ccc12	14*	i	i	i	i	427*	378*
Cn1c(C(=O)N2CCOCC2)cc2c(=O)n3ccccc3nc21	61*	i	i	i	i	73*	84*
CC1=CC(c2ccccc2)n2nc(N3C(=O)C4CC=CCC4C3=O)nc2N1 (stereo not given)	113*	i	i	i	i	211*	191*
CCC(CC)COC(=O)C1=C(C)NC(=O)NC1c1cc(OC)ccc1OC (stereo not given)	52*	-2	-6	-1	-3	1	2
COC(=O)[C@]12C[C@H](CC(=O)NCc3ccc(C)o3)C(=O)N(Cc3ccco3)C1=C[C@H](COCc1ccccc1)O[C@@H]2C	0	5	4	8	3	/	/
CC(=O)Oc1cc(OC(C)=O)c2c(C)cc(=O)oc2c1	50*	i	i	i	i	550*	534*
COC(=O)[C@]12C[C@H](CC(=O)NCc3cccs3)C(=O)N(Cc3ccc(Cl)cc3Cl)C1=C[C@H](COCc1ccccc1)O[C@@H]2C	0	1	1	14	7	/	/
C=CCN(Cc1ccc2c(c1)OCO2)C(C#CC1CC1)C(C)C (stereo not given)	0	1	0	-4	-4	/	/
CCOc1cc(OCC)cc(C(=O)N2CCC[C@@H]2C(=O)N2CCC[C@@H]2C(=O)NCc2cccc(OC)c2)c1	0	4	3	-1	1	/	/
COc1ccc2c(C)cc(=O)oc2c1C	0	-18	-36	-265	-82	/	/
